Results published in PubChem BioAssay (Tox21).
Inconclusive results are not listed. The source made the active and inactive calls. Unless noted, calls follow the shape of the dose curve; as a rule, active = well fitted curve in the direction sought with a large enough effect in the repeat runs; inconclusive = weak or mixed curves; inactive = no such curve, though single readings can be large; an effect the other way counts as inactive or inconclusive.

Columns and labels:
[1] = qHTS assay to identify small molecule HDAC inhibitors (AID 1259364); also: potency is read from the fitted curve at half-maximal effect;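 also: wild-type HCT-116 cells with endogenous class I/II HDAC activity; nearly all actives have a fitted effect of over 45% in size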; as to activity change, negative = inhibition: top concentration of the series differs between compounds
Procedure, shortened: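 Read-out: luminescence of HDAC-Glo I/II reagent, 30 min RT, reflecting class I/II deacetylase activity in whole HCT-116 cells pre-exposed 2 h to DMSO-dissolved compounds.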

[2] = qHTS assay to identify small molecule HDAC inhibitors - cell viability counter screen (AID 1259365); also: series mostly up to about 92 µM; nearly all actives have a fitted effect of over 50% in size
Procedure, shortened: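 After overnight seeding at 1,500 cells per well, wild-type HCT-116 cultures took up compounds in DMSO for 2hr at 37 C. Viable cell content came from luminescence with CellTiter-Glo.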

[3] = qHTS assay to identify small molecule antagonists of the sonic hedgehog signaling (Shh) pathway - cell viability counter screen (AID 1259367); also: nearly all actives have a fitted effect of over 55% in size
Procedure, shortened: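 Cells: 3T3 Gli1-Luc, 2,000/well, 4 hr pre-incubation. Compounds in DMSO, then conditioned medium. Incubation 24 hr, 37C, 5% CO2. CellTiter-Fluor at 23 hr, 1 hr, fluorescence.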

[4] = qHTS assay to identify small molecule agonists of the sonic hedgehog signaling (Shh) pathway (AID 1259368; calls by dose curve;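 also: NIH/3T3-derived 3T3Gli1-Luc cells carrying a stable Gli1-driven firefly luciferase reporter; series mostly up to about 92 µM; nearly all actives have a fitted effect of over 15% in size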)
Procedure, shortened: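 A Gli1 transcriptional response element controlled firefly luciferase in 3T3Gli1-Luc cells. Compounds and a positive control were added 4 hr after plating, and cells were incubated a further 24 hr at 37 C before luminescence detection.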

[5] = qHTS assay to identify small molecule antagonists of the sonic hedgehog signaling (Shh) pathway (AID 1259369; calls by dose curve; also: nearly all actives have a fitted effect of over 45% in size)
Procedure, shortened: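 For antagonist detection, the reporter line received test compounds together with conditioned medium, incubated 24hr at 37 C, 5% CO2, then luminescence was recorded following 30min room-temperature luciferase reagent incubation.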

[6] = qHTS assay to identify small molecule agonists of the androgen receptor (AR) signaling pathway in the presence of an antagonist - cell viability counter screen (AID 1259379);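 also: MDA-kb2 human breast cancer cells carrying an MMTV luciferase reporter; series mostly up to about 92 µM; nearly all actives have a fitted effect of over 25% in size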
Procedure, shortened: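 Seed MDA-kb2 at 3,000 cells/well; incubate 5 hr, 37C, 0% CO2. Add nilutamide to 3.0uM final, then pin compounds at 15 concentrations. Incubate 16 hr. Add CellTiter-Fluor at 15 hr, read fluorescence after 1 hr.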

[7] = target: Estrogen receptor beta (Homo sapiens) (UniProt Q92731); experiment: qHTS assay to identify small molecule agonists of the estrogen receptor beta (ER-beta) signaling pathway (AID 1259377; active = well fitted activation curve with a large enough effect in the signal ratio in the repeat runs, not every such curve was filed as active; the % refers to the signal ratio)
Estrogen receptor beta (Homo sapiens), sequence (Q92731 whole entry, looked up): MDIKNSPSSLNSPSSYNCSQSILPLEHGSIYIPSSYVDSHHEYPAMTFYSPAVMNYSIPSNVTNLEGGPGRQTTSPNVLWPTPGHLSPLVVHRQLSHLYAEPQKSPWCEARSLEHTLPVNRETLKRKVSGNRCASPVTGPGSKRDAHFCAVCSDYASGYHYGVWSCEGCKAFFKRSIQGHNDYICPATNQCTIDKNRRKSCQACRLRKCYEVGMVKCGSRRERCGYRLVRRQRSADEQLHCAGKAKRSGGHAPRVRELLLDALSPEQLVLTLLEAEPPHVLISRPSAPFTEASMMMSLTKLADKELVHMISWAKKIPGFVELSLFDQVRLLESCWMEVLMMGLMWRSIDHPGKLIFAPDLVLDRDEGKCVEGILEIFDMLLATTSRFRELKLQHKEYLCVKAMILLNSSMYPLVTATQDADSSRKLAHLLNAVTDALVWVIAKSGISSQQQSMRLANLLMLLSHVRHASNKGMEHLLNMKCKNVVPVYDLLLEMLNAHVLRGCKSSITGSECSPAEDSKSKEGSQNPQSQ
Procedure, shortened: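 Read-out: beta-lactamase FRET fluorescence. Cell line: ER-beta-UAS-bla HEK293T in 2% charcoal-stripped FBS. Exposure: 16 hr at 37C. Substrate step: 2 h at room temperature.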

[8] = target: Estrogen receptor beta (Homo sapiens) (UniProt Q92731); experiment: qHTS assay to identify small molecule antagonists of the estrogen receptor beta (ER-beta) signaling pathway (AID 1259378; active = well fitted inhibition curve with a large enough effect in the signal ratio in the repeat runs, not every such curve was filed as active; the % refers to the signal ratio)
Procedure, shortened: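 Antagonist mode: compounds added to beta-lactamase reporter HEK293T ER-beta-UAS cells stimulated with E2 (1nM final), 16 hr at 37C. LiveBLAzer B/G FRET substrate, 2 hours room temperature, fluorescence read-out.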

[9] = qHTS assay to identify small molecule agonists of the estrogen receptor beta (ER-beta) signaling pathway - cell viability counter screen (AID 1259380); also: nearly all actives have a fitted effect of over 30% in size
Procedure, shortened: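 CellTiter-Glo read, 30 min RT, same wells as bla assay; cells ER-beta-UAS-bla HEK293T; 16 hr compound, 37C; medium 2% charcoal-stripped FBS.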

[10] = qHTS assay to identify small molecule agonists of the sonic hedgehog signaling (Shh) pathway - cell viability counter screen (AID 1259366); also: nearly all actives have a fitted effect of over 50% in size
Procedure, shortened: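 Same-well cytotoxicity read. Gli1-Luc reporter 3T3 cells; compounds 24hr, 37C/5% CO2; CellTiter-Fluor fluorescence.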
% is scaled to controls: 0 for no effect and ±100 for the full control effect.

C/C=C(\C)C(=O)OCCc1ccccc1
inactive: outcome [2] | outcome [3] | outcome [4] | Potency [5] | outcome [6]
active: Potency [1] 27.3 µM

[O]=[Mo](=[O])=[O]
inactive: activity change, negative = inhibition [1] 3.49% [at 19 µM] | activity change, negative = cytotoxicity [2] 3.01% [at 19 µM] | viability change, negative = cytotoxic [3] 0.3% [at 19 µM] | activity change [4] -1.33% [at 18.9 µM] | activity change, negative = inhibition [5] -0.431% [at 19 µM] | activation [7] -1.75% [at 19 µM] | activity, negative = inhibition [8] 0.823% [at 19 µM] | activity change, negative = cytotoxicity [6] 2.34% [at 19 µM] | activity change, negative = cytotoxicity [9] 3.4% [at 19 µM]

Cc1ccc(N)cc1S(=O)(=O)O
inactive: Potency [1] | outcome [2] | outcome [3] | outcome [4] | Potency [5] | Potency [7] | Potency [8] | outcome [6] | outcome [9]

CC(=O)c1cc(C)oc1C
inactive: Potency [1] | outcome [2] | outcome [3] | Potency [5] | Potency [7] | outcome [6] | outcome [9]

COP(=O)(O)OP(=O)(O)OC
inactive: Potency [1] | outcome [2] | outcome [3] | outcome [4] | Potency [5] | Potency [8] | outcome [6] | outcome [9]

C[C@]12CCC(=O)C=C1CC[C@H]1[C@@H]3CC[C@](O)(C(=O)CO)[C@@]3(C)C[C@H](O)[C@@]12F
inactive: outcome [2] | outcome [10] | outcome [3] | outcome [4] | Potency [5] | Potency [7] | Potency [8] | outcome [6] | outcome [9]

C=CCCCCCCCCC(=O)OCCCC
inactive: Potency [1] | outcome [2] | outcome [3] | Potency [5] | Potency [8] | outcome [6] | outcome [9]

Cc1cc(-c2ccccc2)nnc1NCCN1CCOCC1
inactive: Potency [1] | outcome [2] | outcome [3] | outcome [4] | Potency [7] | Potency [8] | outcome [6] | outcome [9]

COC(=O)/C=C\C(=O)O
inactive: outcome [2] | outcome [10] | outcome [3] | outcome [4] | Potency [5] | Potency [7] | Potency [8] | outcome [6]

O=Cc1ccccc1Cl
inactive: Potency [1] | outcome [2] | outcome [3] | outcome [4] | Potency [5] | Potency [7] | Potency [8] | outcome [6] | outcome [9]

CCC[C@@H]1C[C@@H](C(=O)N[C@@H]([C@H]2O[C@H](SC)[C@H](O)[C@@H](O)[C@H]2O)[C@@H](C)O)N(C)C1
inactive: Potency [1] | outcome [2] | outcome [3] | outcome [4] | Potency [5] | Potency [7] | Potency [8] | outcome [6] | outcome [9]

C/C=C(\C)C(C)=O
inactive: Potency [1] | outcome [2] | outcome [3] | outcome [4] | Potency [5] | outcome [6] | outcome [9]

CC(=O)C(C)O (configuration not stated)
inactive: Potency [1] | outcome [2] | outcome [3] | outcome [4] | Potency [7] | Potency [8] | outcome [6] | outcome [9]

CCCCCCCCCCOC(C)=O
inactive: Potency [1] | outcome [2] | outcome [3] | outcome [4] | Potency [5] | outcome [6] | outcome [9]

CCOCCOCC
inactive: Potency [1] | outcome [2] | outcome [3] | outcome [4] | Potency [5] | Potency [7] | Potency [8] | outcome [6] | outcome [9]

CCCCCCCCCOC(=O)CCCCC(=O)OCCCCCCC
inactive: outcome [2] | outcome [10] | outcome [3] | outcome [4] | Potency [5] | outcome [6]

Cc1c(C(=O)c2c[nH]n(C)c2=O)ccc(S(C)(=O)=O)c1C1=NOCC1
inactive: outcome [2] | outcome [10] | outcome [3] | outcome [4] | Potency [7] | Potency [8] | outcome [6] | outcome [9]

CCCCCCCCCCCCCCC(=O)NC(CO)CCCCCCCCCCCCCC (configuration not stated)
inactive: outcome [2] | outcome [10] | outcome [3] | outcome [4] | Potency [5] | Potency [8] | outcome [6] | outcome [9]

CC(C)OC(=O)CCC(=O)OC(C)C
inactive: outcome [2] | outcome [10] | outcome [3] | outcome [4] | Potency [8] | outcome [6] | outcome [9]

CN(C)CCCO[C@@H]1[C@H]2OC(C)(C)O[C@H]2O[C@@H]1C(O)CO (some centres not stated)
inactive: outcome [2] | outcome [10] | outcome [3] | outcome [4] | Potency [5] | outcome [6] | outcome [9]

CCCCCCCCCOC(=O)c1ccccc1C(=O)OCCCCCCCCC
inactive: outcome [2] | outcome [10] | outcome [3] | outcome [4] | Potency [7] | outcome [6] | outcome [9]

CCc1occc(=O)c1O
inactive: outcome [2] | outcome [3] | Potency [5] | outcome [6] | outcome [9]

C/C(=C1\CCOC(=O)S1)N(C=O)Cc1cnc(C)nc1N
inactive: outcome [2] | outcome [3] | outcome [4] | Potency [5] | Potency [8] | outcome [6] | outcome [9]

Cc1ccc(C(=O)O)cc1[N+](=O)[O-]
inactive: outcome [2] | outcome [10] | outcome [3] | Potency [5] | Potency [8] | outcome [6] | outcome [9]
